ALDH1A1 inh: inhibitors of human aldehyde dehydrogenase 1A1 | P00352 | Purified ALDH1A1, NADH fluorescence, propionaldehyde substrate | Potency, µM (series often up to 75.3 µM), without a hit: at the highest dose activity, negative = inhibition, most hits filed as inhibitors | hit rate 7.3% among 220,000;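 note: potency is the fitted concentration of half-maximal effect; plate controls were no enzyme wells and a reference inhibitor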
Target sequence (P00352 whole entry, looked up): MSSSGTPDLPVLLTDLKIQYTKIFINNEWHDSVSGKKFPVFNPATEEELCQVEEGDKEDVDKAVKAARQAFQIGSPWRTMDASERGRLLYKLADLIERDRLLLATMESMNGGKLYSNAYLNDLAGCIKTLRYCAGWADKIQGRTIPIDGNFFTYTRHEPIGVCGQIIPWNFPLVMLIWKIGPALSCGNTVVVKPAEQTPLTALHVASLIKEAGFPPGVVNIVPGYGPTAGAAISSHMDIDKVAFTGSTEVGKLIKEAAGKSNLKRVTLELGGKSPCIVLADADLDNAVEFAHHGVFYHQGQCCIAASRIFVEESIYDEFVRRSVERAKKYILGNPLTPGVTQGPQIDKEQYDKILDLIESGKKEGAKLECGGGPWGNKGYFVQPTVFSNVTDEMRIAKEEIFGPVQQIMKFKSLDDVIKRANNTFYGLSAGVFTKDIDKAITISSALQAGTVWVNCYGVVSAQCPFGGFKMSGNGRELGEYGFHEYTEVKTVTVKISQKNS
PNC inhibitor: blocks assembly of the perinucleolar compartment | PC3M PTB-GFP, PNC prevalence imaging, 16 h; hits give low values | activity change (PNC), negative = inhibition, % at 10 µM | hit rate 3.1% among 140,000;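 active = readout at or below -70, meaning at least 70% loss of cells showing the perinucleolar compartment, a nuclear body marking cancer cells; inconclusive = readout between -30 and a set limit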;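 note: plate controls were DMSO wells for no effect and camptothecin positive control wells for full effect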
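Read-out is percentage of cells bearing a perinucleolar compartment, from automated 20x imaging of fixed, Hoechst-stained PC3M PTB-GFP cells. Cells were seeded 4 h, then exposed 16 h to compound (23 nl of library stock) in duplicate plates.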
Lamin A splicing: modulators of lamin A splicing. HeLa LMNA splicing GFP/RFP minigene ratio, 48 h. hit rate 0.01% among 200,000. AID 1487. Potency, µM (highest dose often 46.1 µM), for inactives: at the highest dose ratio change, negative = inhibition, hits mostly inhibitors; active = well fitted inhibition curve with a large enough effect in the signal ratio, with a control signal flat, not every such curve was filed as active; inconclusive = small, poorly fitted or top-dose-only effect, or effect the other way, or a change in a side signal; the % refers to the signal ratio; note: potency is the fitted concentration of half-maximal effect
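Read-out is the ratio of GFP to DsRed2 object intensity, acquired by 488 nm laser-scanning cytometry on HeLa lamin A-EGFP minigene reporter cells. Compound incubation 48 hrs at 37 °C in Opti-MEM with 2% FBS; DMSO 0.5% final.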
HPGD block: blocks human HPGD enzyme activity; P15428; purified HPGD, NADH fluorescence kinetic, PGE2 substrate; Potency, µM, without a hit: at the top dose activity change, negative = inhibition, usual class: inhibitors; hit rate 4.3% among 150,000; note: potency is the fitted concentration of half-maximal effect
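NADH formation kinetics: reaction with 30 uM PGE2 and 1 mM NAD+ (final), 20 nM enzyme, Tris-HCl pH 8 with Tween 20, after 15 min compound preincubation at room temperature. Fluorescence change, last versus first of five reads.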
12-hLO inh: inhibitors of human 12-lipoxygenase (ALOX12); P18054; purified 12-hLO, xylenol orange hydroperoxide absorbance; Potency, µM (highest dose often 57.1 µM), for inactives: at the highest dose activity change, negative = inhibition, actives largely listed as inhibitors; hit rate 0.12% among 150,000; AID 1452; active = well fitted inhibition curve with a large enough effect; inconclusive = small, poorly fitted or top-dose-only effect; note: potency is the fitted concentration of half-maximal effect; nearly all actives have a fitted effect of over 55% in size
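Hydroperoxide formation by human 12-lipoxygenase from 40 uM arachidonic acid was followed colorimetrically via ferric-xylenol orange complex, using the 573/405 nm absorbance ratio. Enzyme concentration was 150 nM, with 30 min reaction at room temperature.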
Starred values were filed as active, the others as inactive; ? = inconclusive; / = no result shown; [ ] = dose if it differs, or a comment. Most compounds without a hit are left out; they make up all but 10% or so of the library. Unless noted, calls come from the whole dose curve; as a rule, active = well fitted inhibition curve with a large enough effect (not every such curve was filed as active); inconclusive = small, poorly fitted or top-dose-only effect, or another doubt; inactive = no such curve, though single readings can be large or run the other way. Unless noted, % is set by controls: 0 for no effect and ±100 for the full control effect.

SMILES | ALDH1A1 inh | PNC inhibitor | Lamin A splicing | HPGD block | 12-hLO inh
COC(=O)C(/C=C/C(C)Cc1cc(Br)cc(OCc2ccccc2)c1OC)OCc1ccccc1 (configuration not stated) | -10%[13.5 µM] | / | / | / | /
O=C(Cn1cncn1)N1CCN(c2ccc(F)cc2)CC1 | -4% | / | / | / | /
COc1ccc(CCNC(=O)C(=O)NCC(c2cccs2)S(=O)(=O)c2ccc(C)cc2)cc1 (configuration not stated) | / | / | -8%[46 µM] | / | /
N#Cc1c(NC(=S)NC(=O)C2CCCC2)sc2c1CCCCC2 | 10µM* | ? | ? | / | 0%
O=C(N/N=C/c1cn(Cc2ccccc2)c2ccccc12)c1ccncc1 | 14µM* | / | 28%[46 µM] | / | /
CC(C)NC(=O)CSc1nnc(-c2ccc(C(C)(C)C)cc2)n1C | 6% | -100* | ? | -5% | -1%
O=C(O)c1cccc(-c2ccc(/C=N/NC(=O)c3cccnc3)o2)c1 | ? | -83* | 5% | ? | -4%
COc1ccc(Cl)cc1NC(=O)CN1CCc2ccccc21 | 7.9µM* | / | / | / | /
COc1ccc(S(=O)(=O)NNC(=O)c2sccc2-n2cccc2)cc1 | 2.8µM* | / | -5%[46 µM] | / | /
CCCCc1ccc(NC(=S)NCc2cccs2)cc1 | 2% | 54 | 4% | -21% | ?
CCOC(=O)CC(=O)CSc1ncnc2c1cnn2-c1ccccc1 | 22µM* | 3 | 1% | -19% | -14%
O=C(CC(Nc1ccc(F)cc1)C(=O)O)c1ccccc1 (configuration not stated) | ? | ? | 7% | -6% | -3%
O=C(c1ccc(C(F)(F)F)cc1)N1CCC(=O)N(C(COCc2ccccc2)Cc2ccccc2)CC1 (configuration not stated) | -11% | -19 | ? | -14% | -6%
O=C(c1ccccc1-c1nc(-c2ccccc2)no1)N1CCOCC1 | -2% | ? | 17% | 6% | -3%
Cc1nnc(NC(=O)c2ccccc2Oc2ccccc2)s1 | 1% | / | -12%[46 µM] | / | /
CC1CCN(CCCOc2ccc(Br)cc2Cl)CC1 | -4% | / | / | / | /
COc1ccc2[nH]cc(CCNc3ncncc3-c3ccccc3C(F)(F)F)c2c1 | -7% | / | ? | / | /
CCOc1ccc(C(=O)Nc2ccccc2C(=O)OCc2cc(=O)n3nc(C4CC4)sc3n2)cc1 | / | / | -3%[46 µM] | / | /
CC1CCCC(NC(=O)c2ccc(CNc3c(N4CCCC4)c(=O)c3=O)cc2)C1C (configuration not stated) | ? | -15 | ? | ? | -6%
CCCCN1C(=O)C(O)(CC(=O)c2c(C)coc2C)c2ccccc21 (configuration not stated) | 10µM* | / | -15%[46 µM] | / | /
O=C1NCCC/C1=N/Nc1ccc(F)cc1 | 13µM* | / | -10%[9.22 µM] | / | /
C=CCSc1nnc(-c2ccc(Cl)cc2Cl)o1 | -13% | 13 | 16% | 11µM* | -13%
CC(=O)Oc1ccc(N2C(=O)C3C4C=CC(C5CC45)C3C2=O)cc1[N+](=O)[O-] (configuration not stated) | 6.3µM* | -12 | -11% | -29% | 3%
FC(F)(F)c1ccccc1-c1ccc2ncnc(NCCN3CCOCC3)c2c1 | 10% | / | -11% | / | /
CCc1cccc(N(C(=O)c2csnn2)C(C(=O)NC(C)(C)C)c2ccncc2)c1 (configuration not stated) | 2% | / | / | / | /
SMILES | ALDH1A1 inh | PNC inhibitor | Lamin A splicing | HPGD block | 12-hLO inh
Cn1c(CO)cnc1SCc1c(Cl)cccc1Cl | -2% | 23 | -7% | -3% | 1%
O=C(CSc1nnc(-c2ccco2)n1Cc1ccccc1)c1ccccc1 | ? | -22 | -3% | 28µM* | -10%
Cc1ccc(C)c2[nH]c(=O)c(CN(Cc3cccs3)C(=S)NCc3ccco3)cc12 | 25µM* | 51 | ? | -10% | -15%
CCCCNC(=O)c1cnc2c(-c3ccc(OCC)c(OCC)c3)c(C)nn2c1-c1ccccc1 | / | / | -8%[46 µM] | / | /
Cc1c(C(=O)N2CCCC2)nnn1-c1nonc1N | 25µM* | 6 | 0% | -30% | 5%
CCCCN(C(=O)Cc1cccs1)c1nnc(-c2cccnc2)s1 | 18µM* | -13 | -3% | -14% | -5%
Cc1ccc(C)c(-n2c3nc(=O)[nH]c(=O)c-3cc3cc([N+](=O)[O-])ccc32)c1 | ? | -116* | 11µM* | ? | -17%
